The list is not random: actives were taken first. Their share in the collection is about 7%.
proKLK7 act – activators of human kallikrein-7 zymogen. P49862. purified proKLK7, EDANS-DABCYL substrate fluorescence; 100% is mature enzyme control, 0% vehicle. activation, % at 7 µM. hit rate 0.9% among 370,000. AID 652039;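 active means activation above the mean of all tested compounds plus 3 SD, computed per campaign excluding outliers beyond control limits, cut at about 13% in these data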
Target sequence (P49862 whole entry, looked up): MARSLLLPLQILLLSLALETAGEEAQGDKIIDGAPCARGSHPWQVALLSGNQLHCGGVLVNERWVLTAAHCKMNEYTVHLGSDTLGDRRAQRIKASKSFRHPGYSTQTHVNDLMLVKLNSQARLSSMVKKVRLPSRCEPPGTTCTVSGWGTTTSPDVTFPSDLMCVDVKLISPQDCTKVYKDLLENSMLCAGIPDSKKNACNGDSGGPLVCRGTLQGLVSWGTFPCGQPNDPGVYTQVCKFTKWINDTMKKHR
ADAM10 inh – ADAM10 inhibition, QFRET primary screen. O14672. recombinant ADAM10, EDANS/DABCYL FRET peptide cleavage, 3 h. inhibition, % at 7 µM. hit rate 0.62% among 370,000;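 active means inhibition above a per-campaign cutoff equal to the mean of compounds falling between control-based bounds plus 3 SD, cut at about 20% in these data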;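 further: 0% = DMSO wells while the 100% control is not disclosed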
NR3A LBD binder – NR3A (human) ligand-binding domain modulation. hit rate 2.5% among 340,000. NR3A LBD differential scanning fluorimetry, Tm shift; 0% = protein alone, 100% = glycine-bound protein. Tm shift relative to glycine control, % at 25 µM;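 active means melting temperature shift of at least 10% of the positive control shift, at one fixed dose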
AHR act – activates the human aryl hydrocarbon receptor. activation, % at 5 µM. AHR-responsive luciferase reporter cells, luminescence. hit rate 2.5% among 320,000. P35869; in the data active means activation above about 47%;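 further: 0% = vehicle wells and 100% = reference agonist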
ADAM17 inh – inhibits human ADAM17. P78536. recombinant ADAM17, EDANS/DABCYL FRET peptide cleavage. inhibition, % at 6.95 µM. hit rate 0.83% among 370,000. AID 720648;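 active means inhibition above the mean of compounds lying between control limits plus 3 SD, set per campaign, cut at about 8.5% in these data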;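 further: 0% = DMSO-only wells as the low control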
rCAG RNA binder – molecules binding r(CAG) RNA repeats; r(CAG) RNA repeat, TO-PRO-1 dye displacement fluorescence; inhibition, % at 3 µM; hit rate 1.3% among 370,000;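 active means inhibition above the plate cutoff, the mean of all test compounds on that plate plus 3 SD, cut at about 35% in these data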;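 further: 0% = DMSO alone and 100% = 100 µM mitoxantrone as full dye displacement; higher means more dye released from RNA so lower well fluorescence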
AHR act cf – confirmation of human aryl hydrocarbon receptor activators | hit rate 87% among 2,300 | AID 2845 | activation, % at 9 µM | shares compounds with AHR act | human cells, AHR-responsive luciferase reporter, luminescence; in the data active means activation above about 49%;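 further: HepG2 hepatoma cells carrying a DRE-driven firefly luciferase reporter; 0% = vehicle wells and 100% = reference agonist wells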
PXR counter – activates human PXR in AHR activator counter-screen; shares compounds with AHR act; cell-based PXR reporter, luciferase luminescence; activation, % at 11.6 µM; hit rate 88% among 2,300; AID 434939; in the data active means activation above about 11%;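 further: human hepatoma DPX-2 cells expressing full-length human PXR; 0% = DMSO and 100% = reference agonist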
* marks the source's active call; other numbers are inactive results.

Results for COC(=O)/C(=C/c1ccc2c(c1)c1ccccc1n2C)NC(=O)c1ccccc1 ?
proKLK7 act: -33; ADAM10 inh: -12; NR3A LBD binder: 1; AHR act: 82*; ADAM17 inh: -2; rCAG RNA binder: 10; AHR act cf: 104*; PXR counter: 97*

Results for Cc1ccc(C(=O)Nc2nc(=O)n(C(=O)CC(C)C)s2)cc1 ?
proKLK7 act: 0; ADAM10 inh: 14; NR3A LBD binder: -18; AHR act: 0; ADAM17 inh: -2; rCAG RNA binder: 20

Results for COc1cc(/C=C/c2ccc3cccc(OC)c3n2)c(O)c([N+](=O)[O-])c1 ?
proKLK7 act: 0; ADAM10 inh: -10; NR3A LBD binder: -4; AHR act: 12; ADAM17 inh: -2; rCAG RNA binder: 5

How did C(=N\Nc1nc2ccccc2[nH]1)/c1ccncc1 do in these assays?
proKLK7 act: 1; ADAM10 inh: 7; NR3A LBD binder: 0; AHR act: 108*; ADAM17 inh: 1; rCAG RNA binder: -1; AHR act cf: 114*; PXR counter: 11*

Results for C/C(=N\NC(=O)c1c[nH]c2ccccc12)c1ccc(C)s1 ?
proKLK7 act: 0; ADAM10 inh: 7; NR3A LBD binder: 15*; AHR act: 92*; ADAM17 inh: 0; rCAG RNA binder: 4; AHR act cf: 126*; PXR counter: 59*

Results for N#Cc1c(-c2ccccc2)nc(SCC(=O)Nc2ccccc2)[nH]c1=O ?
proKLK7 act: 0; ADAM10 inh: 3; NR3A LBD binder: -4; AHR act: 0; ADAM17 inh: 1; rCAG RNA binder: 29

How did COc1ccc(NC(=O)C(=O)c2cn(CC(=O)N3CCOCC3)c3ccccc23)cc1OC do in these assays?
proKLK7 act: 0; ADAM10 inh: 13; NR3A LBD binder: 0; AHR act: 2; ADAM17 inh: -3; rCAG RNA binder: 4

Results for COC(=O)C1=C(C)N(Cc2cccc(C(F)(F)F)c2)C(=NCc2cc(OC)c(OC)c(OC)c2)NC1c1ccccc1C(F)(F)F (stereo not given) ?
proKLK7 act: 0; ADAM10 inh: -4; ADAM17 inh: -4; rCAG RNA binder: 3

How did COc1ccc(NC(=O)c2cc3c(-c4ccc(OC)c(OC)c4)nn(C)c3s2)cc1OC do in these assays?
proKLK7 act: -1; ADAM10 inh: -18; NR3A LBD binder: -3; AHR act: 6; ADAM17 inh: 0; rCAG RNA binder: 15

How did O=C1C(Cl)=C(NCC2CCCO2)C(=O)N1CCc1ccccc1 (stereo not given) do in these assays?
proKLK7 act: 1; ADAM10 inh: 2; NR3A LBD binder: 1; AHR act: 92*; ADAM17 inh: -3; rCAG RNA binder: 5; AHR act cf: 91*; PXR counter: 65*

How did Cc1ccc(NC(=O)c2cccc(C(F)(F)F)c2)cc1NC(=O)c1[nH]cnc1C(N)=O do in these assays?
proKLK7 act: -6; ADAM10 inh: 4; NR3A LBD binder: -4; AHR act: 119*; ADAM17 inh: -4; rCAG RNA binder: 2; AHR act cf: 114*; PXR counter: 57*

What do the screens show for `Nc1nc2ccc(Cl)cc2c2nc(-c3ccco3)nn12`?
AHR act: 107*; AHR act cf: 248*; PXR counter: 34*

What do the screens show for `O=C(NC(=S)Nc1ccccc1N1CCCC1)c1cccc(F)c1`?
proKLK7 act: 0; ADAM10 inh: -3; NR3A LBD binder: -3; AHR act: 80*; ADAM17 inh: -6; rCAG RNA binder: 5; AHR act cf: 91*; PXR counter: 43*

How did COc1ccc(CCN2Cc3c(N)cccc3C2=O)cc1OC do in these assays?
proKLK7 act: -1; ADAM10 inh: 3; NR3A LBD binder: -2; AHR act: 83*; ADAM17 inh: 2; rCAG RNA binder: 5; AHR act cf: 1; PXR counter: 12*

What do the screens show for `C[C@H](CO)N1C[C@H](C)[C@@H](CN(C)S(=O)(=O)c2cn(C)cn2)Oc2ncc(Br)cc2C1=O`?
proKLK7 act: 1; ADAM10 inh: -3; ADAM17 inh: -2; rCAG RNA binder: 3

How did O=C(CC1CCCC1)N[C@H](C(=O)N1CCC[C@H]1C(=O)NC1CCCC1)c1ccccc1 do in these assays?
proKLK7 act: 0; ADAM10 inh: -1; ADAM17 inh: 0; rCAG RNA binder: 0

Results for C[n+]1c2n(c3ccccc31)N=C(c1ccccc1)CS2 ?
proKLK7 act: 0; ADAM10 inh: -11; NR3A LBD binder: 4; AHR act: 69*; ADAM17 inh: 2; rCAG RNA binder: 5; AHR act cf: 52*; PXR counter: 32*

How did CNc1nc(N)c([N+](=O)[O-])c(Nc2cccc(Br)c2)n1 do in these assays?
ADAM10 inh: 2; ADAM17 inh: -2

How did Cn1nccc1C(=O)Oc1ccc(/C=N/NC(=O)c2ccccc2O)cc1 do in these assays?
proKLK7 act: 3; ADAM10 inh: 3; NR3A LBD binder: -23; AHR act: 93*; ADAM17 inh: -2; rCAG RNA binder: 4; AHR act cf: 21; PXR counter: 5

What do the screens show for `O=C(CN1CCCCC1)Nc1nnc(-c2ccccc2)s1`?
proKLK7 act: 0; ADAM10 inh: -4; NR3A LBD binder: 2; AHR act: 109*; ADAM17 inh: 2; rCAG RNA binder: 3; AHR act cf: 132*; PXR counter: 27*

What do the screens show for `Nc1ccc(Nc2nc(-c3cccs3)cs2)cc1`?
proKLK7 act: 1; ADAM10 inh: 5; NR3A LBD binder: 0; AHR act: 117*; ADAM17 inh: 2; rCAG RNA binder: 15; AHR act cf: 12; PXR counter: 16*

What do the screens show for `Cc1cccc(-c2sc(Nc3ccccc3)n[n+]2-c2ccccc2)c1`?
proKLK7 act: 0; ADAM10 inh: 3; NR3A LBD binder: -6; AHR act: 108*; ADAM17 inh: -5; rCAG RNA binder: 5; AHR act cf: 50*; PXR counter: 132*

What do the screens show for `Cc1ccc(Nc2ccc(NCc3ccccc3)nn2)cc1C`?
proKLK7 act: 0; ADAM10 inh: 6; NR3A LBD binder: -7; AHR act: 20; ADAM17 inh: 1; rCAG RNA binder: 8

How did O=C(Nc1ccccc1Cl)Nc1ccccc1Cl do in these assays?
proKLK7 act: 0; ADAM10 inh: 7; NR3A LBD binder: -3; AHR act: 4; ADAM17 inh: -10; rCAG RNA binder: 0

How did CCOc1ccccc1NC(=O)Nc1ccc2c(c1)OCO2 do in these assays?
proKLK7 act: 0; ADAM10 inh: -2; NR3A LBD binder: 1; AHR act: 103*; ADAM17 inh: -1; rCAG RNA binder: 1; AHR act cf: 115*; PXR counter: 97*
